# Test results taken from PubChem BioAssay AID743449 (Broad Institute, 2014).
# Values joined by “and” are separate entries in the source; they are usually repeats but may differ in a detail not shown here. Equal values may be shown once. Hit rate of the full screen: of about 9,900 compounds, about 90 (0.9%) were called active. Roughly 2% stayed inconclusive and do not appear here.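 Rule for the calls: active = mean normalized replicate activity at least 50 and at least half of replicates each reaching 50; inconclusive = only one of the two criteria met; inactive = neither criterion met.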 What follows is part of a selection rich in actives, with near analogues and random picks from the rest.
# Assay: YAP1 pathway inhibitors via CTGF transcript, primary screen, DLD1 colon cancer cells, RT-qPCR, single point (AID 743449);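 note: 0% = neutral control wells and 100% = dasatinib control wells; higher means stronger suppression of CTGF expression like dasatinib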
# Settings: DLD1 CTGF mRNA qPCR, 24 h; at 12.5 µM; active compounds read high
row,SMILES,inhibition
1,CN1C(=O)c2cc(NS(=O)(=O)c3ccccc3F)ccc2OC[C@@H]2O[C@H](CC(=O)NC3Cc4ccccc4C3)CC[C@@H]21,-9.49% (inactive)
2,O=C(Cc1cccnc1)N1[C@H](CNCC2CCC2)[C@H](c2ccccc2)[C@@H]1CO,-21.2% (inactive)
3,CN1C(=O)c2cc(NC(=O)c3cccc(Cl)c3)ccc2OC[C@H]2O[C@@H](CC(=O)NC3CCCCC3)CC[C@H]21,19.3% (inactive)
4,N#Cc1cccc(-c2ccc3c(c2)[C@H]2[C@H](CCN2S(=O)(=O)c2ccc(F)cc2)[C@H](CO)N3)c1,20.1% (inactive)
5,C[C@@H]1CN([C@H](C)CO)C(=O)CCCn2nncc2CO[C@H]1CN(C)Cc1ccc(C(=O)Nc2ccccc2N)cc1,-132% (inactive)
6,CO[C@H]1CN(C)C(=O)c2ccc(NC(=O)c3nc4ccccc4s3)cc2OC[C@@H](C)N(Cc2cccnc2)C[C@@H]1C,1.26% (inactive)
7,O=C(C[C@H]1CC[C@H]2[C@@H](COC[C@@H](O)CN2C(=O)c2ccc(F)cc2)O1)N1CCCCC1,-4.99% (inactive)
8,CO[C@@H]1CN(C)C(=O)c2ccc(NC(=O)c3nc4ccccc4s3)cc2OC[C@@H](C)N(Cc2cccnc2)C[C@@H]1C,1.63% (inactive)
9,CO[C@@H](CN(C)S(=O)(=O)c1ccc(C)cc1)[C@H](C)CN([C@@H](C)CO)S(=O)(=O)c1cccc(Cl)c1,78.9% (active)
10,Cc1ccccc1-c1ccc([C@H]2[C@@H](CO)N3CCCCN(S(=O)(=O)Cc4ccccc4)C[C@H]23)cc1,-18.5% (inactive)
11,O=C(C1CCOCC1)N1CC[C@@H]2[C@@H](CO)Nc3ccc(-c4cccc(F)c4)cc3[C@@H]21,-12.5% (inactive)
12,C[C@@H]1CN([C@@H](C)CO)C(=O)Cc2cc(NC(=O)C3CCCCC3)ccc2O[C@@H]1CN(C)Cc1ccc(Cl)c(Cl)c1,50.3% (active)
13,COc1ccc2c3c(n(C)c2c1)[C@@H](CO)N(Cc1ccncc1)CC31CN(C(=O)Nc2cccc(F)c2)C1,52.9% (active)
14,CC(C)(C)S(=O)N1Cc2cc(C(=O)NCc3ccc(Oc4ccccc4)cc3)nc(-c3cccc(-c4cccc(F)c4)c3)c2[C@@H]1CCO (stereo partly drawn),9.98% (inactive)
15,O=C(Nc1ccc(C(F)(F)F)cc1)Nc1ccc2c(c1)[C@H]1C[C@H](CC(=O)N3CCc4ccccc4C3)O[C@H](CO)[C@H]1O2,41.9% (inactive)
16,COc1ccc2c3c(n(C)c2c1)[C@@H](CO)N(S(C)(=O)=O)CC31CCN(Cc2nccs2)CC1,14% (inactive)
17,O=C(c1cnccn1)N1C[C@@H]2N[C@H](C1)C2c1ccc(/C=C/c2ccccc2)cc1 (stereo partly drawn),-30.1% (inactive) and 19.5% (inactive)
18,NCC[C@@H]1CC[C@@H](NC(=O)NC2CCCCC2)[C@@H](CO)O1,5.69% (inactive)
19,Cc1ccc(S(=O)(=O)Nc2ccc3c(c2)CC(=O)N([C@H](C)CO)C[C@@H](C)[C@@H](CN(C)S(=O)(=O)c2ccccc2)O3)cc1,57.6% (active)
20,CO[C@H]1CN(C)C(=O)c2cc(NC(=O)Nc3ccccc3F)ccc2OC[C@@H](C)N(CCC(F)(F)F)C[C@@H]1C,8.27% (inactive)
21,COc1cccc(S(=O)(=O)N[C@H]2CC[C@H](CC(=O)NC3Cc4ccccc4C3)O[C@H]2CO)c1,3.79% (inactive)

row,SMILES,inhibition
1,CCCNC(=O)N(C)C[C@H]1[C@H](c2ccccc2)[C@@H](CO)N1C(=O)c1ccccc1,13.1% (inactive)
2,C[C@H](CO)N1C[C@H](C)[C@H](CN(C)C(=O)Nc2cccc(C(F)(F)F)c2)OCc2ccccc2-c2ccccc2C1=O,11.9% (inactive)
3,O=C(Nc1ccc(F)cc1)N1C[C@@H]2[C@H](c3ccccc31)[C@@H](CO)N2Cc1ccccc1Cl,-18.1% (inactive)
4,C[C@@H]1CN([C@@H](C)CO)C(=O)c2ccccc2-c2ccccc2CO[C@@H]1CN(C)Cc1ccc(Oc2ccccc2)cc1,44.4% (inactive)
5,O=C(C1CCOCC1)N1C[C@H]2[C@@H](c3ccccc31)[C@H](CO)N2C(=O)Cc1ccccn1,-3.22% (inactive)
6,CO[C@@H]1CN(C)C(=O)c2ccc(NC(=O)c3nc4ccccc4s3)cc2OC[C@@H](C)N(Cc2cccnc2)C[C@H]1C,68.4% (active)
7,O=C(Nc1ccc(C(F)(F)F)cc1)Nc1ccc2c(c1)[C@@H]1C[C@H](CC(=O)N3CCc4ccccc4C3)O[C@@H](CO)[C@@H]1O2,-25% (inactive)
8,CC(C)(C)[S@](=O)N1Cc2cc(C(=O)NCCc3ccncc3)nc(-c3cccc(-c4cccc(C#N)c4)c3)c2[C@@H]1CCO,79.3% (active)
9,COCC(=O)Nc1ccc2c(c1)[C@H]1C[C@@H](CC(=O)N3CCOCC3)O[C@H](CO)[C@H]1O2,-2.81% (inactive)
10,COc1ccc(CN(C)C[C@H]2Oc3ccc(NC(=O)Nc4ccc5c(c4)OCO5)cc3CC(=O)N([C@@H](C)CO)C[C@H]2C)cc1,57.9% (active)
11,CC(C)(C)[S@](=O)N1Cc2cc(C(=O)NCCN3CCCC3)nc(-c3cccc(-c4ccc(C#N)cc4)c3)c2[C@@H]1CCO,29.4% (inactive)
12,C/C=C/c1cccc(-c2nc(C(=O)N3CCCCC3)cc3c2[C@H](CCO)N(C(=O)NC(C)C)C3)c1,1.73% (inactive)
13,CCS(=O)(=O)Nc1ccc2c(c1)C(=O)N(C)[C@H]1CC[C@@H](CC(=O)N3CCN(C)CC3)O[C@H]1CO2,15.7% (inactive)
14,CNC[C@H]1Oc2c(NC(=O)Nc3cccc4ccccc34)cccc2C(=O)N([C@@H](C)CO)C[C@H]1C,-2.92% (inactive)
15,CO[C@@H](CN(C)S(=O)(=O)c1ccc(F)cc1)[C@H](C)CN(Cc1ccccc1Cl)[C@H](C)CO,-18% (inactive)
16,C[C@H](CO)N1C[C@H](C)[C@@H](CN(C)Cc2cccc(C(F)(F)F)c2)OCc2cnnn2CCCC1=O,-35.1% (inactive)
17,COc1ccc(C#Cc2ccc3c(c2)[C@H]2[C@H](CCN2S(=O)(=O)c2ccccc2C)[C@@H](CO)N3C)cc1,-15.4% (inactive)
18,CN1CCN(C(=O)C[C@@H]2CC[C@H]3[C@@H](COc4ccc(NC(=O)C5CCOCC5)cc4C(=O)N3C)O2)CC1,51.1% (active)
19,COc1ccccc1C#Cc1ccc([C@@H]2[C@@H](C#N)N(C(=O)C3CCC3)[C@@H]2CO)cc1,21% (inactive)
20,Cn1cnc(S(=O)(=O)N[C@@H]2CC[C@H](CC(=O)NCC3CCCCC3)O[C@H]2CO)c1,-20.2% (inactive)
21,O=C(Nc1ccc2c(c1)[C@H]1C[C@@H](CC(=O)N3CCc4ccccc4C3)O[C@H](CO)[C@H]1O2)c1ccc2c(c1)OCO2,56.2% (active)

row,SMILES,inhibition
1,COc1ccccc1NC(=O)N1CCCCN2[C@@H](CO)[C@@H](c3ccc(-c4cccc(C#N)c4)cc3)[C@@H]2C1,-18.2% (inactive)
2,Cc1ccccc1-c1ccc([C@@H]2[C@H](CO)N3CCCCN(S(=O)(=O)Cc4ccccc4)C[C@@H]23)cc1,26% (inactive)
3,C[C@@H]1CN([C@H](C)CO)C(=O)c2ccccc2-c2ccccc2CO[C@@H]1CN(C)Cc1ccc(Oc2ccccc2)cc1,83.9% (active)
4,CCC(=O)N1C[C@@H](C)[C@@H](OC)CN(C)C(=O)c2cc(NC(=O)Nc3ccc(Cl)cc3)ccc2OC[C@@H]1C,15% (inactive)
5,COCCNC(=O)C[C@@H]1C[C@H]2c3cc(NC(=O)CN(C)C)ccc3O[C@H]2[C@H](CO)O1,0.098% (inactive)
6,CC(C)[C@@H]1CC=CC[C@@H](C)Oc2ccccc2C(=O)N(C)[C@H](Cc2ccccc2)C(=O)N1 (mixture of isomers),38.9% (inactive)
7,O=C(C[C@H]1CC[C@H]2NC[C@H](O)COC[C@@H]2O1)N1CCc2ccccc2C1,1.25% (inactive)
8,C[C@H]1CC=CC[C@H](c2ccc(F)cc2)NC(=O)[C@@H](Cc2ccccc2)N(C)C(=O)c2ccccc2O1 (mixture of isomers),-32.9% (inactive)
9,NCC[C@H]1CC[C@@H](NC(=O)NC2CCCCC2)[C@H](CO)O1,53% (active)
10,O=C(CN1CCOCC1)N1CC[C@@H]2[C@H](CO)Nc3ccc(-c4ccccc4F)cc3[C@@H]21,-17.8% (inactive)
11,COc1ccc(NC(=O)N2CCCCN3[C@@H](CO)[C@H](c4ccc(-c5ccccc5F)cc4)[C@@H]3C2)cc1,59.6% (active)
12,Cc1cccc(S(=O)(=O)N2C[C@H](O)COC[C@@H]3O[C@@H](CC(=O)Nc4ccccc4)CC[C@H]32)c1,8.1% (inactive)
13,C[C@H]1CN([C@@H](C)CO)C(=O)c2cc(C#Cc3ccccc3)cnc2O[C@@H]1CN(C)C(=O)c1ccccc1,34.5% (inactive)
14,CCCN1C[C@H](C)[C@H](OC)CN(C)C(=O)c2cc(NC(=O)Nc3cccc(F)c3)ccc2OC[C@@H]1C,6.58% (inactive)
15,CCCNC(=O)N1[C@@H]2Cn3c(cccc3=O)[C@H]1[C@@H](C(=O)N1CCC(Cc3ccccc3)CC1)[C@@H]2CO,-24.7% (inactive)
16,COCC#Cc1ccc([C@@H]2[C@@H](CO)N3CCCCN(C(=O)NC4CCCC4)C[C@@H]23)cc1,-25.3% (inactive)
17,NCC[C@H]1CC[C@H](NC(=O)NC2CCCCC2)[C@@H](CO)O1,23.6% (inactive)
18,O=C(c1cccc(F)c1)N1CCCCN2[C@H](C1)[C@H](c1ccc(C#CC3(O)CCCC3)cc1)[C@@H]2CO,24% (inactive)
19,COc1cccc(C#Cc2ccc3c(c2)O[C@H](CN(C)C(=O)CN2CCOCC2)[C@H](C)CN([C@@H](C)CO)S3(=O)=O)c1,22.3% (inactive)
20,COc1ccc2c3c(n(C)c2c1)[C@@H](CO)N(Cc1ccncc1)CC31CN(C(=O)C2CCCCC2)C1,2.18% (inactive)
21,C[C@H]1CN([C@@H](C)CO)C(=O)c2cc(C#Cc3ccccc3)cnc2O[C@H]1CN(C)C(=O)c1ccccc1,65.3% (active)
